Source: PubChem BioAssay
Compounds with a hit are over-represented: about 0.36% of the library has one in this group of screens.
RGS4 inhibitor: human RGS4 inhibition; Transcreener GDP fluorescence polarization, RGS4-accelerated GTP hydrolysis; Potency, µM (series often up to 114 µM), inactives show top-dose activity change, negative = inhibition, most hits filed as inhibitors; AID 504845; actives 0.039% (n = 390,000); P49798; also: potency is read from the fitted curve at half-maximal effect; % is scaled to controls: 0 for no effect and ±100 for the full control effect; nearly all actives have a fitted effect of over 75% in size
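MLSMR compounds (23 nl, pin-transferred) preincubated 10 min at room temperature with a 500nM (2x) first reagent, then RGS4 at 900nM (2x) plus Transcreener GDP mix added; fluorescence polarization (620/688 nm) read before and after 90 min at 30 °C.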
CCT modulator: modulators of cytosolic chaperonin (CCT/TRiC) activity; actives 0.3% (n = 360,000); purified chaperonin ATPase assay, HTRF ADP detection, 30 min; activity change, % (concentration not given with the values), hits read low; AID 651819; in the data active = activity change below about -30%; also: % is scaled to controls: 0 for no effect and ±100 for the full control effect
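Enzyme 40 or 20 nM (batch-dependent) in Tris pH 7.4/KCl/MgCl2/DTT; cpd 76 uM single point; ATP 10 uM; 30 min 37 °C; Transcreener ADP HTRF detection, 30 min RT; ratio 665/615.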
MmCpn inh: inhibitors of Methanococcus maripaludis chaperonin TRiC (MmCpn); purified Mm-Cpn ATPase, ADP Transcreener TR-FRET; Potency, µM (doses to about 76.9 µM), without a hit: top-dose activity, negative = inhibition, most hits filed as inhibitors; actives 0.031% (n = 330,000); AID 504842; also: potency is read from the fitted curve at half-maximal effect; % is scaled to controls: 0 for no effect and ±100 for the full control effect; nearly all actives have a fitted effect of over 80% in size
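ATPase turnover read by TR-FRET ADP competition (Eu cryptate antibody/ADP-d2, 665/590 nm): 10uM ATP final, 25nM Mm-CPN final, 30 min 37degC after 10-min compound preincubation, pH 7.4 Tris/KCl/MgCl2/DTT buffer.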
PTHR1 agonist: activates the human parathyroid hormone receptor PTHR1. Q03431. HEK293 GP2 PTHR1 cells, GloSensor cAMP luminescence, 1 h. Potency, µM (top dose mostly 115 µM), inactives show at the highest dose activation, usual class: activators. actives 0.075% (n = 410,000). AID 743266; also: potency is read from the fitted curve at half-maximal effect; nearly all actives have a fitted effect of over 55% in size
Target sequence (Q03431 whole entry, looked up): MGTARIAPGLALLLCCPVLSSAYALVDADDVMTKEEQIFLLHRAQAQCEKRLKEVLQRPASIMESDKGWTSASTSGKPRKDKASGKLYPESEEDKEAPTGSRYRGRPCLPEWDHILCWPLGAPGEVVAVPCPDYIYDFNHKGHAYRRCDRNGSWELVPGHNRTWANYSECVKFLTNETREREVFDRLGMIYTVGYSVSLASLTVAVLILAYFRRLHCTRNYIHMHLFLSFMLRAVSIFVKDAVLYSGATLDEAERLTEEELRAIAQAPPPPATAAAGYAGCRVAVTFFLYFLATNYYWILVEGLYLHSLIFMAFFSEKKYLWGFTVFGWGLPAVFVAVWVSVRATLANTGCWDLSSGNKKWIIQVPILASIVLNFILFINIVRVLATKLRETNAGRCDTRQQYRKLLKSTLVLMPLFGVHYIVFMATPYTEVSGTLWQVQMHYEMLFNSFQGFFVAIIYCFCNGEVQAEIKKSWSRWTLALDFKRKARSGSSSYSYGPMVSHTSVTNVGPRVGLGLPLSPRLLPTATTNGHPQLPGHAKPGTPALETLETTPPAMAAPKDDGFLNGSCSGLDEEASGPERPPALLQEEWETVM
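HEK-293-derived GP2 cells expressing PTHR1 and a GloSensor cAMP reporter, 3,000/well, plated overnight, given luciferin plus IBMX (each 0.5 mM as added) for 1 h at 37 °C, then compound for 1 h at 37 °C. Luminescence was read after 15 min at room temperature.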
ERG Ets-DNA blk: blocks human ERG Ets domain binding to DNA; AID 624246; actives 0.028% (n = 370,000); P11308; Potency, µM (highest dose often 76.9 µM), without a hit: top-dose FP activity, negative = inhibition, hits mostly inhibitors; fluorescence polarization, His-ERG Ets domain / labelled DNA; active = well fitted inhibition curve with a large enough effect in the polarisation, with a control signal flat; inconclusive = small, poorly fitted or top-dose-only effect, or effect the other way, or a change in a side signal; inactive = no such curve, though single readings can be large or run the other way; the % refers to the polarisation;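 also: polarization taken with two DNA probes labelled with fluorescein and Texas red; potency is read from the fitted curve at half-maximal effect; % of control where 0% means no effect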
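His-tagged ERG Ets domain (1 uM in the protein solution; 300mM KCl, 50mM Tris-HCl, 1mM EDTA, 1mM DTT, pH 7.5) received compound, then a probe mix of 5 nM fluorescein-DNA and 100nM Texas-615-DNA. Fluorescence polarization was read for both dyes.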
The depositor's hits bear a star; ! = a repeat was not active; [ ] = another dose, or the depositor's remark. Unless noted, calls follow the shape of the dose curve; as a rule, active = well fitted curve in the direction sought with a large enough effect; inconclusive = small, poorly fitted or top-dose-only effect, or another doubt; inactive = no such curve, though single readings can be large; an effect the other way counts as inactive or inconclusive.

Screening Cc1cc2ccccc2n1CCNC(=O)c1ccc(S(=O)(=O)N2CCCCC2)cc1 returned RGS4 inhibitor -8%, CCT modulator -4, MmCpn inh 14µM*, PTHR1 agonist inactive and ERG Ets-DNA blk 25µM*.
`O=C(CCS(=O)(=O)c1ccc(Br)s1)Nc1cc(C(F)(F)F)cc(C(F)(F)F)c1` gave RGS4 inhibitor 0%, PTHR1 agonist -51% and ERG Ets-DNA blk 6%.
For O=C(Nc1nnc(SCC(=O)N2CCCCC2)s1)C1CCCCC1 the results were RGS4 inhibitor -12%, CCT modulator -60*, MmCpn inh -4%, PTHR1 agonist 5% and ERG Ets-DNA blk 4%.
S=c1[nH]nc(-c2cccc(Br)c2)o1 was read as RGS4 inhibitor -24%, CCT modulator -1, MmCpn inh 32µM*, PTHR1 agonist -23% and ERG Ets-DNA blk -14%.
Screening CCOc1ccc(CCNC(=O)CCCn2c(=O)c3cccn3c3cccnc32)cc1OCC returned RGS4 inhibitor inconclusive, CCT modulator -86*, MmCpn inh 2%, PTHR1 agonist -32% and ERG Ets-DNA blk 8%.
For Cc1ccc(CCNC(=O)CS(=O)Cc2nc(-c3ccccc3Cl)oc2C)cc1 (configuration not stated) the results were RGS4 inhibitor -25%, CCT modulator -60*, MmCpn inh 0%, PTHR1 agonist -44% and ERG Ets-DNA blk 7%.
`CCCCC/C=C\C/C=C\CCCCCCCC(=O)O[C@@H](CO)COC(=O)CCCCCCCCCCCCCCCCC` gave RGS4 inhibitor 2.7µM*.
`Cc1cccc(NC(=O)c2cccc(N3CCCS3(=O)=O)c2)c1` gave RGS4 inhibitor -8%, PTHR1 agonist -35% and ERG Ets-DNA blk -2%.
Screening CCOC(=O)c1ccc(NC(=O)N2CCN(Cc3ccccc3)CC2)cc1 returned RGS4 inhibitor 29%, CCT modulator -4, MmCpn inh 0%, PTHR1 agonist inactive and ERG Ets-DNA blk 4%.
Screening COc1ccc(OC)c(CNC(=O)c2ccc3nc(C(C)C)oc3c2)c1 returned RGS4 inhibitor -6%, PTHR1 agonist -2% and ERG Ets-DNA blk -4%.
Screening CC(=O)c1ccc(OCc2cc(C(=O)N3CCC(c4ccncc4)CC3)no2)cc1 returned RGS4 inhibitor -19%, CCT modulator -49*, MmCpn inh 0%, PTHR1 agonist -21% and ERG Ets-DNA blk -4%.
Screening CC(C)n1nc(C(=O)Nc2ccc(-n3cnnn3)cc2)c2ccccc2c1=O returned RGS4 inhibitor 1%, CCT modulator -31*, MmCpn inh 3%, PTHR1 agonist inactive and ERG Ets-DNA blk -5%.
COc1ccc(N2CCN(C(c3ccccc3)c3nnc(-c4ccccc4Cl)o3)CC2)cc1 (configuration not stated) was read as RGS4 inhibitor -14%, PTHR1 agonist -24% and ERG Ets-DNA blk -6%.
Screening C[C@H](N)C(=O)O returned RGS4 inhibitor inactive.
O=C(c1cccnc1)N1CCc2ccccc2C1 was read as RGS4 inhibitor 47%, CCT modulator 0, MmCpn inh 56µM*, PTHR1 agonist inactive and ERG Ets-DNA blk 0%.
Screening COc1ccccc1-c1sc2cc3c(cc2c1C#CC1(O)CCCCC1)OCO3 returned RGS4 inhibitor -19%, CCT modulator 1, MmCpn inh inconclusive, PTHR1 agonist inactive and ERG Ets-DNA blk 15%.
For CC(O)(c1cccc(F)c1)c1nc(-c2ccncc2)cs1 (configuration not stated) the results were CCT modulator -31* and PTHR1 agonist -26%.
Screening Cn1cc(S(=O)(=O)c2ccccc2)c(=O)c2cc(F)c(N3CCN(c4ccc(F)cc4)CC3)cc21 returned RGS4 inhibitor -15%, PTHR1 agonist 61µM* and ERG Ets-DNA blk -2%.
Screening CC(=O)Nc1ccc(S(=O)(=O)NCc2ccc3c(c2)cc(C)n3C)cc1 returned RGS4 inhibitor -36%, CCT modulator -1, MmCpn inh inconclusive, PTHR1 agonist inactive and ERG Ets-DNA blk 14µM*.
For COCCNC(=O)CSc1nc2ccccc2c(=O)n1CCCC(=O)NCc1ccccc1 the results were RGS4 inhibitor -14%, CCT modulator -75*, MmCpn inh 1%, PTHR1 agonist inactive and ERG Ets-DNA blk -2%.
Screening Fc1ccc(NC(=S)Nc2nccs2)cc1 returned RGS4 inhibitor inconclusive, CCT modulator -1, MmCpn inh -3%, PTHR1 agonist -38% and ERG Ets-DNA blk -7%.
`CC(CNC(=O)CCC(=O)N1CCOc2ccc(Cl)cc21)c1ccccc1` (configuration not stated) gave RGS4 inhibitor 18%, CCT modulator -66*, MmCpn inh -4%, PTHR1 agonist -21% and ERG Ets-DNA blk 6%.
`COC(=O)c1c(-c2ccc(SC)cc2)sc2ccccc12` gave RGS4 inhibitor -3%, CCT modulator 1, MmCpn inh inconclusive, PTHR1 agonist inactive and ERG Ets-DNA blk -8%.
COc1cccc(N2CCN(C(=O)CN3CCSc4ccccc43)CC2)c1 was read as RGS4 inhibitor -28%, PTHR1 agonist -9% and ERG Ets-DNA blk -2%.
`Cn1nc(C(=O)OCC(=O)NCc2ccc(Cl)cc2)c2ccccc2c1=O` gave RGS4 inhibitor 10%, CCT modulator 0, MmCpn inh -20%, PTHR1 agonist -29% and ERG Ets-DNA blk -4%.
`Cc1ccc(S(=O)(=O)CC(C)N2CCOCC2)c(S(=O)(=O)CC(C)N2CCOCC2)c1` (configuration not stated) gave RGS4 inhibitor 4%, CCT modulator -41*, MmCpn inh -2%, PTHR1 agonist -9%[57.5 µM] and ERG Ets-DNA blk -2%.
For CCCn1c(SCC(=O)NCc2ccco2)nnc1C(C)C the results were RGS4 inhibitor -11%, CCT modulator -42*, MmCpn inh 0%, PTHR1 agonist inactive and ERG Ets-DNA blk -1%.
Screening S=C(Nc1ccccc1)Nc1nccs1 returned RGS4 inhibitor 11µM*!, CCT modulator -3, MmCpn inh 4%, PTHR1 agonist inactive and ERG Ets-DNA blk 3%.
Cc1cc(S(=O)(=O)NC2CCCCC2)ccc1OCC(=O)N1CCOCC1 was read as RGS4 inhibitor -9%, CCT modulator -67*, MmCpn inh -1%, PTHR1 agonist inactive and ERG Ets-DNA blk 3%.
N#Cc1c(NC(=O)c2ccccc2Cl)n(Cc2ccccc2)c2nc3ccccc3nc12 was read as RGS4 inhibitor -53%, CCT modulator -2, MmCpn inh -6%, PTHR1 agonist inactive and ERG Ets-DNA blk -4%.
